Over roughly 2,300 compounds, “plate-normalized OD600 growth (mean of duplicates)” has its median near 0.29; the lowest 2% begin near 0.22. For the sample, the lowest values were picked, then their nearest neighbours and some compounds at random.
Test system: Escherichia coli BW25113
Assay: plate-normalized OD600 growth (mean of duplicates) (OD600 (normalized)); higher = more growth (less inhibition)
Conditions: 10 µM
Protocol: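 E. coli BW25113 in LB (100 µl, 96-well, no shaking) was exposed to 10 µM of each compound from a ~30,000-member library and grown at 37°C for 24 h or 15°C for 48 h, in duplicate. Growth was read as OD600 and the duplicate ODs were normalized across screening plates to correct plate-to-plate variation. Hits were >3σ below the mean OD600 at 15°C and <2σ below the mean at 37°C.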

SMILES	plate-normalized OD600 growth (temperature: 15°C, 48 h)	plate-normalized OD600 growth (temperature: 37°C, 24 h)
O=C(c1ccco1)N1CCC(c2ccccc2)C1 (centres undefined)	0.201	0.642
OCCCc1cccc(C(F)(F)F)c1	0.242	0.586
CCC/C=N/NC(=O)c1ccc(N2CCCC2=O)cc1	0.26	0.647
CC1(C)OC(=O)N(CCCCCCN2C(=O)OC(C)(C)C2(C)O)C1(C)O (centres undefined)	0.197	0.652
COc1cc(OC)c(C2C(C#N)=C(N)Oc3n[nH]c(-c4cccnc4)c32)cc1OC (centres undefined)	0.244	0.612
O=C(NNC(=O)c1ccccc1OCc1ccccc1)c1ccc(Cl)c(Cl)c1	0.216	0.606
COc1ccc(Cc2nnc(-c3ccc(-c4cccs4)s3)o2)cc1	0.258	0.615
O=c1[nH]c2cccnc2[nH]c1=O	0.233	0.617
Cc1cc(C(O)(C(F)(F)F)C(F)(F)F)cc(C)c1O	0.249	0.618
CCOc1ccc(NC(=O)CC2S/C(=N\N=C\c3ccc(C)s3)NC2=O)cc1 (centres undefined)	0.222	0.624
N#C/C(=C\c1ccc(OC(=O)c2cccc([N+](=O)[O-])c2)cc1)C(=O)c1ccccc1	0.211	0.634
COC(=O)CSc1nc(N)cc(=O)[nH]1	0.247	0.605
COc1cccc(C2C3=C(CC(C)(C)CC3=O)OC(N)=C2[N+](=O)[O-])c1 (centres undefined)	0.246	0.619
Cc1cc(C)c2nc3s/c(=C\c4ccccc4C(F)(F)F)c(=O)n3c2c1	0.249	0.593
NC(N)=Nc1nc(-c2cc(Cl)sc2Cl)cs1	0.242	0.607
Nc1[nH]c(=O)c(CO)c(N)c1S(=O)(=O)c1ccccc1	0.211	0.632
Cc1ccc(S(=O)(=O)N=C(Nc2ccc(O)c(Cl)c2)c2ccccc2)cc1	0.232	0.618
CCOc1ccc(-n2nc3ccc(NC(=O)COc4ccccc4C)cc3n2)cc1	0.235	0.616
O=C(CC(=O)Nc1cccc(Cl)c1)N/N=C\c1ccccc1	0.246	0.616
CCN1CCN(CCC(=O)Nc2ccccc2)CC1	0.228	0.624
O=C(Nc1ccccc1C(=O)NC1CCCCNC1=O)c1cccs1 (centres undefined)	0.253	0.638
CCOC(=O)COc1nc(-c2ccccc2)cc(-c2ccccc2)c1C#N	0.251	0.629
Cc1cc(=O)n2c(-c3ccc(Cl)cc3)csc2n1	0.239	0.607
O=S(=O)(c1cc(Br)c(Br)s1)N1CCCCC1	0.262	0.63
O/N=C\c1sccc1Oc1ccccc1	0.254	0.635

SMILES	plate-normalized OD600 growth (temperature: 15°C, 48 h)	plate-normalized OD600 growth (temperature: 37°C, 24 h)
O=[N+]([O-])c1cnc(Sc2n[nH]c(-c3cccs3)n2)s1	0.225	0.607
O=C1C=C(Cl)CC(c2ccc(C(F)(F)F)cc2)C1 (centres undefined)	0.243	0.607
Nc1c(C(=O)c2ccc(Br)cc2)sc2nc(-c3cccs3)cc(C(F)(F)F)c12	0.142	0.578
COc1ccccc1Oc1ccc(C(F)(F)F)cc1NC(=O)NC(=O)c1ccccc1F	0.265	0.619
COc1ccc(C2SCC(=O)N2CCN2CCCCC2)cc1 (centres undefined)	0.238	0.618
Cc1ccc2nc(Cl)c(C=Nc3ccccn3)cc2c1	0.226	0.611
O=C(O)c1cccc(N=Cc2ccc(OCc3ccc(F)cc3)cc2)c1	0.225	0.684
Cc1ccc(NC(=O)Nc2ccc(C)c(NC(=O)Nc3ccc(C)cc3)c2)cc1	0.242	0.578
NC(=O)C1CCN(CCC(=O)Nc2ccccc2)CC1	0.208	0.651
COc1cc(NC(=S)N2CCN(c3ccccc3OC)CC2)c(OC)cc1Cl	0.231	0.614
CC(=O)Nc1ccc(NC(=O)CSc2nnc(NS(C)(=O)=O)s2)cc1	0.252	0.63
COCc1cc(C)nc2sc(C(=O)OC)c(N)c12	0.243	0.626
CC(C)CC(=O)N(NC(=O)c1ccccc1)c1ccccc1	0.22	0.615
Cc1cc(C=Nc2ccc(Cl)c(O)c2)c(C)n1-c1ccc(Cl)cc1	0.248	0.605
COc1cc(CCNC(=O)OC(C)(C)C)c([S+]([O-])CSCc2ccccc2)cc1OC (centres undefined)	0.238	0.613
Clc1ccc2nc(N3CCOCC3)nc(-c3ccccc3)c2c1	0.251	0.61
CCCCOc1cc(C(=O)O)ccc1OC	0.261	0.64
O=C(Nc1ccc(F)c(Cl)c1)c1ccc(N2C(=O)/C(=C/c3ccccc3)N=C2c2ccccc2)cc1	0.238	0.653
CN(C)N=Nc1ccc(S(=O)(=O)NC(=O)Cc2ccccc2)cc1	0.24	0.612
Cc1ccc(N2CC(=O)N(/N=C/c3ccc(F)cc3)C2=S)cc1	0.232	0.63
O=C1NC(=O)c2cc(-c3ccc([N+](=O)[O-])cc3)ccc21	0.241	0.631
O=C(N/N=C/c1ccc(OC(=O)c2cccc(F)c2)cc1)C1=NNC(c2ccccc2)(c2ccccc2)C1	0.267	0.624
C/C(=N/O)c1ccc2c(c1)C(C)(C)CCC2(C)C	0.256	0.629
Clc1cccc(CN2CCN(Cc3ccco3)CC2)c1	0.237	0.636
CCc1c(C)nc2[nH]nc(-c3ccccc3C)n2c1=O	0.245	0.626

SMILES	plate-normalized OD600 growth (temperature: 15°C, 48 h)	plate-normalized OD600 growth (temperature: 37°C, 24 h)
C=CCn1c(C(O)c2ccccc2)n[nH]c1=S (centres undefined)	0.247	0.613
CC(C)CSc1ncnc2scc(-c3ccccc3)c12	0.235	0.631
O=C(CC1(O)C(=O)C=C(c2ccccc2)N1N=C(c1ccccc1)c1ccccc1)c1ccccc1 (centres undefined)	0.242	0.588
O=C1C(Cl)=C(Oc2cc(Cl)c(Cl)cc2Cl)C(=O)c2ccccc21	0.211	0.613
O=C1/C(=C\c2ccccc2)N=C(c2ccccc2)N1CNc1nccs1	0.254	0.585
CC1(C)C2CCC1(C)C(N/C(=C(/C(Cl)=C(Cl)Cl)[N+](=O)[O-])n1nnc3ccccc31)C2 (centres undefined)	0.253	0.629
Cc1cccc(-n2c(C)cc(C=Nc3ccc(Cl)cc3O)c2C)c1	0.249	0.613
O=C(CNC(=O)C(c1ccccc1)c1ccccc1)N/N=C/c1cc(Br)ccc1O	0.237	0.617
O=[N+]([O-])c1ccc2c(c1)S(=O)(=O)N=C2Nc1cc(Cl)ccc1Cl	0.251	0.626
CCOc1ccc(NC(=O)CSc2nc(C)cc(COC)c2C#N)cc1	0.21	0.638
O=C(COc1ccc(/C=N/NC(=O)CO)cc1)NCC1CCCO1 (centres undefined)	0.227	0.668
Cc1nc(Nc2ccc(F)cc2)c2oc3ccccc3c2n1	0.245	0.613
O=C1/C(=C\c2ccc(Cl)cc2Cl)N=C(c2ccccc2)N1C1CC1	0.241	0.577
CCOC(=O)C(=CNNS(=O)(=O)c1cc(C(F)(F)F)cc(C(F)(F)F)c1)C(=O)OCC	0.246	0.602
C/C(=N/NC(=O)COc1cccc(Cl)c1)c1ccc(Cl)cc1	0.248	0.631
CS/C(N)=N\N=C/c1c(F)cccc1Cl	0.258	0.652
CCOC(=O)c1ccc(-n2nnnc2C(c2ccc(Cl)cc2Cl)N2CCOCC2)cc1 (centres undefined)	0.241	0.645
CCOC(=O)/C(C(C)=O)=C1/SCC(C)S1 (centres undefined)	0.235	0.609
Cc1ccc2c(c1)N(CCO)C(C)(C)CC2C (centres undefined)	0.211	0.651
Cc1ccc(N=Cc2ccc(Sc3nc4ccccc4s3)o2)cc1	0.245	0.625
N#CC(C(=O)Nc1cccc(C(F)(F)F)c1)C(=S)Nc1ccccc1Cl (centres undefined)	0.254	0.644
CCOc1cc(/C=N/n2cnc3sc4c(c3c2=O)CCCC4)cc(Br)c1OCc1ccc(Cl)cc1	0.245	0.619
CSc1nc2sc(C)c(C)c2c(=O)n1-c1ccccc1	0.219	0.653
O=C1c2cccc3c(SCCO)ccc(c23)C(=O)N1CCc1ccccn1	0.265	0.634
CCc1nc(N)c(C#N)c(-c2ccccc2)c1C	0.239	0.61

SMILES	plate-normalized OD600 growth (temperature: 15°C, 48 h)	plate-normalized OD600 growth (temperature: 37°C, 24 h)
CC12CCC(C1)C(C)(C)C2NC(=O)c1cccs1 (centres undefined)	0.26	0.639
Cc1ccccc1OCC(=O)Nc1cccc(N2C(=O)c3ccccc3C2=O)c1	0.235	0.661
Nc1ccccc1C(=O)Nc1cc(C(=O)O)cc(C(=O)O)c1	0.232	0.625
N#C/C(=C\c1ccccc1Cl)c1nc2ccccc2[nH]1	0.26	0.624
COc1ccc(/C=N/Nc2nnnn2-c2cccc3ccccc23)cc1OC	0.253	0.627
Nc1nc(=Nc2ccccc2)n2c(n1)sc1ccccc12	0.243	0.61
COc1cc(C=NCc2ccco2)ccc1O	0.242	0.622
CC1COCCN1c1cc(N2CCCCC2C(F)(F)F)[nH]c(=O)c1 (centres undefined)	0.265	0.635
Cc1oc(-c2ccccc2)cc1C(=O)N1CCN(c2ccc([N+](=O)[O-])cc2)CC1	0.265	0.667
Cc1cc(/C=N/NC(=O)c2cc3ccccc3o2)c(C)n1-c1ccc(C23CC4CC(CC(C4)C2)C3)cc1	0.244	0.607
O=C(COc1ccccc1[N+](=O)[O-])Nc1ccccn1	0.24	0.619
CCc1c(C)nc2cc(-c3ccc(Cl)cc3)[nH]n2c1=O	0.214	0.632
N=c1c(S(=O)(=O)c2ccccc2)c(N)c(CO)c2sc3ccccc3n12	0.236	0.601
O=C1CCc2cccc3cccc1c23	0.235	0.604
O=C(NCCSC1CCCCC1)c1ccco1	0.221	0.633
O=[N+]([O-])c1ccc(OCCCOc2ccc([N+](=O)[O-])cc2)cc1	0.238	0.596
Cc1cc(O)c(C)c(O)c1/C=N/NC(=O)CNC(=O)c1ccco1	0.245	0.61
CC(C)Nc1nc(Cl)nc(Nc2cccc(C(F)(F)F)c2)n1	0.262	0.62
Cc1ccc(C2=Nc3ccccc3N=C(C(Cl)Cl)C2)cc1	0.25	0.629
NC(N)=NS(=O)(=O)c1ccc(NC(=O)C2CCCCC2)cc1	0.256	0.628
O=C(CSc1nc2ccccc2s1)Nc1cccn2cc(-c3ccccc3)nc12	0.263	0.614
CN1N=C(SCc2ccc(Cl)cc2Cl)Sc2c1cnn(C)c2=O	0.25	0.591

Source: the supplement of paper PMC4371806
